Source: PubChem (National Center for Advancing Translational Sciences (NCATS))
This is a sample that favours compounds with a hit; in the whole collection about 5.3% have one here.
TDP1 block – qHTS Assay for Inhibitors of Tyrosyl-DNA Phosphodiesterase (TDP1); Tyrosyl-DNA phosphodiesterase 1 (Homo sapiens), Q9NUW8; actives 0.28% (n = 350,000); Potency, µM (doses to about 130 µM), inactives show top-dose activity change, negative = inhibition, actives largely listed as inhibitors; AID 485290, 2010; recombinant TDP1, AlphaScreen DNA substrate cleavage; note: potency is the fitted concentration of half-maximal effect; % is set by controls: 0 for no effect and ±100 for the full control effect; nearly all actives have a fitted effect of over 40% in size
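Steps: enzyme plus compound, 15 min RT; add biotin/phosphotyrosine-FITC oligonucleotide (15 nM final), react 5 min; add donor/acceptor beads (10 ug/ml final), 10 min; read AlphaScreen. Tdp1 at 1 nM final.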
BAZ2B block – qHTS Assay for Inhibitors of BAZ2B; Potency, µM (top dose mostly 114 µM), inactives show top-dose activity change, negative = inhibition, actives largely listed as inhibitors; AlphaScreen BAZ2B-H3K14Ac peptide displacement; AID 504333, 2011; actives 4.4% (n = 360,000); Bromodomain adjacent to zinc finger domain protein 2B (Homo sapiens), Q9UIF8; note: potency is the fitted concentration of half-maximal effect; % is set by controls: 0 for no effect and ±100 for the full control effect; nearly all actives have a fitted effect of over 60% in size
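Multi-concentration screen (max 110 uM) measuring displacement of acetylated histone H3 peptide from BAZ2B by AlphaScreen, using 50 nM protein, 50 nM peptide and 10 ug/mL streptavidin donor plus Ni-chelate acceptor beads.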
JMJD2A Tudor inh – qHTS Assay for Inhibitors of JMJD2A-Tudor Domain. AlphaScreen JMJD2A-Tudor / H3K4me3 peptide binding. Potency, µM (series often up to 114 µM), inactives show at the top dose activity change, negative = inhibition, usual class: inhibitors. actives 4.4% (n = 390,000). AID 504339, 2011; note: potency is the fitted concentration of half-maximal effect; % is set by controls: 0 for no effect and ±100 for the full control effect; nearly all actives have a fitted effect of over 50% in size
Target sequence (O75164 whole entry, looked up, the tested form may be a part): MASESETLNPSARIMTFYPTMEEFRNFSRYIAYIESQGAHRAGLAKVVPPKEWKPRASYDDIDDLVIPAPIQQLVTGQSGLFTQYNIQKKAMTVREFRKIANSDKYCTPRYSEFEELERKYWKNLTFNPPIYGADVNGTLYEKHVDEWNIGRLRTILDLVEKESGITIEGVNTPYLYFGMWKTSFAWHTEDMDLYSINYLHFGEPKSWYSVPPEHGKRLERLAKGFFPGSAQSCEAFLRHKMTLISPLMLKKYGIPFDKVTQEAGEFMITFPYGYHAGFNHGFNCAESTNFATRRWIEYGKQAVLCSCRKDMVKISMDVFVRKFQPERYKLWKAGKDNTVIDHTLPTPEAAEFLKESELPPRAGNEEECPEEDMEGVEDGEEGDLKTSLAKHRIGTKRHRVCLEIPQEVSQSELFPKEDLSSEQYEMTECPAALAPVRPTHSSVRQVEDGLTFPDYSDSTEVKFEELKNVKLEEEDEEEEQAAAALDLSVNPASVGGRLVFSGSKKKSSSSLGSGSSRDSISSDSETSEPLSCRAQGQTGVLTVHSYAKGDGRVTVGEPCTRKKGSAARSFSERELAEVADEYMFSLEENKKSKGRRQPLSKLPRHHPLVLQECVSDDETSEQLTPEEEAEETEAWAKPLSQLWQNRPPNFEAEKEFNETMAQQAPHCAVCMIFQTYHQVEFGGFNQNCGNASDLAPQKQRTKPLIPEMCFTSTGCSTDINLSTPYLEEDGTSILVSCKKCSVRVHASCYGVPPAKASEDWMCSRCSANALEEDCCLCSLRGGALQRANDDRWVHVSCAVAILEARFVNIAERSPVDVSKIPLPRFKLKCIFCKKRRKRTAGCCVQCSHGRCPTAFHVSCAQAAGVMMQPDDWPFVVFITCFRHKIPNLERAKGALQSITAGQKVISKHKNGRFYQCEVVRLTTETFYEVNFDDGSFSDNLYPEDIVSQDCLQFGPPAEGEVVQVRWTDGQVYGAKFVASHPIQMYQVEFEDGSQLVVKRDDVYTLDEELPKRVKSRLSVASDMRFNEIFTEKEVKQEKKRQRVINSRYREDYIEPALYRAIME
CtBP-E1A blk – qHTS Assay for Inhibitors of the CtBP/E1A Interaction; actives 0.49% (n = 340,000); AID 651724, 2012; AlphaScreen GST-E1A/His-CtBP binding, 1536-well; hits give low values; CtBP / adenovirus E1A interaction (AlphaScreen); activity change, % (concentration not given with the values); in the data active = activity change below about -65%; inconclusive = mostly about -30% to -63%; note: % is set by controls: 0 for no effect and ±100 for the full control effect
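Homogeneous bead-based format: GST-tagged E1A captured on glutathione donor beads, His-tagged CtBP on nickel acceptor beads; compounds precede bead addition by 2 h at 37 °C.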
HP1b chromo inh – HTS for Inhibitors of HP1-beta Chromodomain Interactions with Methylated Histone Tails | Chromobox protein homolog 1 (Homo sapiens), P83916 | AlphaScreen HP1-beta / biotin-H3K9me3 peptide binding | Potency, µM (series often up to 114 µM), without a hit: at the highest dose activity change, negative = inhibition, most hits filed as inhibitors | actives 0.56% (n = 390,000) | AID 540317, 2011; note: potency is the fitted concentration of half-maximal effect; nearly all actives have a fitted effect of over 70% in size
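Compound inhibition of the preformed complex between 50 nM HP1-beta and 50 nM biotinylated H3K9me3 peptide was read by AlphaScreen. Buffer was PBS pH 7.4 with 0.01% Tween-20. Incubations ran 30 min at room temperature, with 10 ug/mL donor/acceptor beads.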
Six1-Eya2 blk – qHTS Assay for Inhibitors of the Six1/Eya2 Interaction | actives 0.56% (n = 360,000) | AlphaScreen GST-Six1/His-Eya2 binding, biochemical; hits give low values | Homeobox protein SIX1 (Homo sapiens) + Protein phosphatase EYA2 (Homo sapiens), … | activity change, % (no concentration beside the values); in the data active = activity change below about -65%; inconclusive = mostly about -30% to -63%; note: % is set by controls: 0 for no effect and ±100 for the full control effect
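Six1/Eya2 binding was read as AlphaScreen signal after compounds were pinned into GST-Six1 plus His-tagged Eya2 (5X stock 250/500 nM) in pH 8.0 Tris/NaCl/TCEP buffer, beads added, then incubated 1 h, 37 C, dark.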
* hit, by the source's call; ? = inconclusive; nt = no result shown; [ ] = dose if it differs, or a comment. Unless noted, calls come from the whole dose curve; as a rule, active = well fitted inhibition curve with a large enough effect; inconclusive = small, poorly fitted or top-dose-only effect; inactive = no such curve, though single readings can be large or run the other way.

SMILES	TDP1 block	BAZ2B block	JMJD2A Tudor inh	CtBP-E1A blk	HP1b chromo inh	Six1-Eya2 blk
COc1cc(C=Nc2cccc(C)c2)c(O)c([N+](=O)[O-])c1	3%	50µM*	?	-22	-32%	0
O=C(c1ccccc1)N1CCN(c2ccc([N+](=O)[O-])cc2-n2cccc2)CC1	8%	28µM*	?	nt	19%	-5
CSc1nc2c(c(=O)[nH]1)C(c1ccccc1)C1=C(CC(C)(C)CC1=O)N2 (stereo not drawn)	-1%	-23%	6%[11.4 µM]	nt	36%	10
O=C(Cc1ccc(NC(=O)N2CCSc3ncccc32)cc1)NCc1ccccc1	8%	-14%	-12%	nt	9%	nt
CC(C)C(=O)NC(c1cccs1)c1cc([N+](=O)[O-])c2cccnc2c1O (stereo not drawn)	3%	5µM*	16µM*	-91*	0%	-97*
OCCn1c(-c2ccc(F)cc2)csc1=Nc1ccccc1	8%	25µM*	?	-9	?	-26
O=S(=O)(c1ccc2c(c1)OCCO2)N1CCN(S(=O)(=O)c2cccc(Cl)c2F)CC1	nt	nt	-15%	nt	nt	nt
Cc1ccc(C(=O)C2=C(O)C(=O)N(Cc3ccco3)C2c2ccc(N(C)C)cc2)o1 (stereo not drawn)	3%	35µM*	?	-11	22%	11
O=S(=O)(c1ccccc1)N1CCC(c2ccncc2)CC1	-4%	-5%	-16%	nt	21%	nt
COc1ccc(-c2nc(CSc3nnc(C)n4c3cc3sccc34)c(C)o2)cc1	3%	-20%	-8%	nt	22%	nt
O=C(CNC(=O)c1nc[nH]c1C(=O)N1CCNCC1)OCc1ccccc1	nt	50µM*	50µM*	4	27%	1
CC1=NN(c2ccccc2)C(=O)/C1=C/C=C/C=C/N(C)C	6%	13µM*	?	-25	?	-8
O=C(NC(NCc1ccccn1)(C(F)(F)F)C(F)(F)F)c1ccco1	5%	50µM*	0.71µM*	?	26%	-73*
CCOC(=O)c1c(C)[nH]c(C)c1S(=O)(=O)N1CCC(C(=O)NCc2ccc(OC)cc2)CC1	4%	3%	89µM*	nt	3%	nt
O=S(=O)(NCCc1csc2nc(-c3ccccc3)nn12)c1cccs1	5%	5%	-3%	nt	42%	nt
C/C(=N\Nc1ccc(S(=O)(=O)N2CCOCC2)cc1[N+](=O)[O-])C(C)C	-3%	nt	45µM*	-4	?	?
CCOCCc1nn2c(=O)cc(COC(=O)c3ccccc3NC(=O)CC(C)C)nc2s1	1%	-5%	-3%	nt	27%	nt
Cc1ccc([N+](=O)[O-])cc1S(=O)(=O)N1CCn2cccc2C1c1ccccc1 (stereo not drawn)	13%	?	?	nt	-4%	nt
O=C(Nc1ccccc1)c1nc[nH]c1C(=O)NCCNC(=O)c1[nH]cnc1C(=O)Nc1ccccc1	-1%	nt	-17%	-11	46%	-11
CC/C(C)=N/O	5%	nt	nt	nt	nt	nt
CCC(=O)NC(=S)NNC(=O)c1ccc(O)cc1	8%	0%	20µM*	2	57%	-20
COc1cccc(CNC(=O)C2CCN(S(=O)(=O)c3ccc4c(c3)CCCN4C(C)=O)CC2)c1	3%	2%	-6%	nt	30%[57 µM]	nt
O=C1C2C3C=CC(C3)C2C(=O)N1/N=C/c1ccc(-c2ccccc2[N+](=O)[O-])o1 (stereo not drawn)	4%	?	?	-12	-23%	-14
O=C(Nc1ccccc1-c1ccccc1)c1ccc(Cl)c([N+](=O)[O-])c1	4%	-23%	-13%	-10	11%	-13
COc1ccccc1C(=O)NCc1n[nH]c(=S)n1Cc1ccccc1	-6%	-3%	35µM*	nt	43%	-3
SMILES	TDP1 block	BAZ2B block	JMJD2A Tudor inh	CtBP-E1A blk	HP1b chromo inh	Six1-Eya2 blk
CN1C(C(=O)Nc2ccccn2)=C(O)c2sccc2S1(=O)=O	6%	50µM*	50µM*	0	10%	-5
COc1cc(/C=N\NC(=O)c2ccc(-c3ccccc3)cc2)ccc1OCC(N)=O	0%[56.1 µM]	-2%	89µM*	11	11%	7
C=CCc1cccc(/C=N/NC(=O)CCCNc2ccc(C)cc2)c1O	8%	32µM*	?	?	?	?
COc1cc(/C=N/n2c(-c3n[nH]c4c3CCC4)n[nH]c2=S)ccc1O	nt	-34%	3.2µM*	1	?	-1
C#CCOCCOCCOCCNc1nc(N2CCOCC2)nc(N2CCN(C(=O)[C@H](CCCCN)n3cc(CN)nn3)CC2)n1	6%	nt	-28%	3	7%	3
O=C(NCCNC(=O)c1ccco1)c1ccc(F)cc1	5%	-10%	-3%	12	0%	1
Cn1c(=O)c2c(nc3n(-c4ccc(O)cc4)c(-c4ccc(Br)cc4)cn23)n(C)c1=O	2%	-13%	-3%	nt	39%	nt
CNCCCCOc1ccccc1-c1ccccc1	-3%	56µM*	0.63µM*	-11	?	13
CC1=NN(c2ccccc2)C(=O)C1	8%	-32%	-15%	-5	25%	4
COCCCNc1ncnc2c1nnn2C	3%	0%	-2%	nt	10%	nt
O=C(CSc1nc(-c2ccc(F)cc2)cs1)NC(=O)NCc1ccco1	-2%	50µM*	?	0	4%	-7
COc1ccc(NC(=O)c2c(NCc3cccc(F)c3)sc3c2CCC3)c(OC)c1	5%	-23%	-30%	nt	29%	nt
Cc1ccc(-c2nnc(Nc3ccc(O)cc3)c3ccccc23)cc1S(=O)(=O)NC(C)(C)CO	nt	-14%	-30%	nt	-6%	nt
